Laboratory results as given in the supplement of paper PMC10849652.
About 8,800 targets were measured; listed, in parts, are those with a hit and a random draw of the rest. About 0.5% of all pairs of compound and target were hits. Unmarked numbers belong to inactive results.

Assays:
Experiment in all cases: log2 fold change, soluble protein after heating vs DMSO (PISA); higher = thermal stabilisation; K562 lysate, 10 uM; active = over 0.2 and 3.5 SD of the protein, either way, in both replicates (recomputed)
[1] = compound: CN1CC[C@H](c2c(O)cc(O)c3c(=O)cc(-c4ccccc4Cl)oc23)[C@H](O)C1 [alvocidib]
Method in brief: (§1)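 K562 pellets were dounce-homogenised in PBS pH 7.4 containing 1 mM MgCl2, and the crude extract, at 1 mg/mL protein, was exposed to 10 μM compound for 30 min. Aliquots were heated for 3 min across 48°C-58°C, pooled, brought to 0.5% NP-40 at 4°C and spun at 21,000xg for 90 min, with the supernatant taken as soluble protein. TMTpro 16plex LC-MS/MS with equalised channel sums quantified that protein. Values are log-two fold changes in thermal stability relative to solvent controls, taken from duplicates.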

[2] = compound: CN1CCc2c(c3ccccc3n2Cc2ccc(C(=O)NO)cc2)C1 [Tubastatin A]
Method in brief: as §1

[3] = compound: CNC(=O)C1=CC=CC=C1NC2=NC(=NC=C2Cl)NC3=C(C=C(C=C3)N4CCOCC4)OC
Method in brief: as §1

[4] = compound: CNC(=O)c1ccc(Nc2ncc(C(F)(F)F)c(NCc3nccnc3N(C)S(C)(=O)=O)n2)cc1 [defactinib]
Method in brief: as §1

[5] = compound: CNc1nc(-c2ccc3c(N)n[nH]c3c2)cc(N2C[C@@H](C(=O)NC3CCCCC3)CC[C@H]2C)n1
Method in brief: as §1

[6] = compound: COC(=O)N[C@@H](C)CNc1nccc(-c2cn(C(C)C)nc2-c2cc(Cl)cc(NS(C)(=O)=O)c2F)n1 [encorafenib]
Method in brief: as §1

[7] = compound: COC(=O)[C@H](CCSC)NC(=O)C1=C(C=C(C=C1)NC[C@H](CS)N)C2=CC=CC=C2
Method in brief: as §1

[8] = compound: COc1cc(Nc2ncc3c(n2)-c2ccc(Cl)cc2C(c2c(F)cccc2OC)=NC3)ccc1C(=O)O [alisertib]
Method in brief: as §1

[9] = compound: COc1cc2nc(-c3cc(F)ccc3O)nc(N[C@@H]3CNC[C@H]3C(C)(C)O)c2cc1OC
Method in brief: as §1

[10] = compound: COc1cc2ncnc(Nc3ccc(F)c(Cl)c3)c2cc1OCCCN1CCOCC1 [gefitinib]
Method in brief: as §1

[11] = compound: CS(=O)(=O)CCNCc1ccc(-c2ccc3ncnc(Nc4ccc(OCc5cccc(F)c5)c(Cl)c4)c3c2)o1 [lapatinib]
Method in brief: as §1

[12] = compound: CS(=O)(=O)N1CCN(Cc2cc3nc(-c4cccc5[nH]ncc45)nc(N4CCOCC4)c3s2)CC1 [pictilisib]
Method in brief: as §1

[13] = compound: C[C@@H](Oc1cc(-c2cnn(C3CCNCC3)c2)cnc1N)c1c(Cl)ccc(F)c1Cl [crizotinib]
Method in brief: as §1

[14] = compound: C[C@H](C1=CC=C(C=C1)C(=O)NC2=C3C=CNC3=NC=C2)N
Method in brief: as §1

[15] = compound: C[C@H](Nc1ncnc2nc[nH]c12)c1cc2cccc(Cl)c2c(=O)n1-c1ccccc1 [duvelisib]
Method in brief: as §1

[16] = compound: Cc1cc(Nc2cc(CN3CCOCC3)c3nc(C)c(Cc4ccc(Cl)cc4F)n3n2)n[nH]1 [gandotinib]
Method in brief: as §1

[17] = compound: Cc1cc(Nc2cc(N3CCN(C)CC3)nc(Sc3ccc(NC(=O)C4CC4)cc3)n2)n[nH]1 [tozasertib]
Method in brief: as §1

[18] = compound: Cc1ccc(-n2nc(C(C)(C)C)cc2NC(=O)Nc2ccc(OCCN3CCOCC3)c3ccccc23)cc1 [doramapimod]
Method in brief: as §1

[19] = compound: Cc1ccc(NC(=O)c2ccc(CN3CC[C@H](N(C)C)C3)c(C(F)(F)F)c2)cc1Nc1nccc(-c2cncnc2)n1 [bafetinib]
Method in brief: as §1

[20] = compound: Cc1cccc(CC(=O)N2CCc3c2ccc(-c2cn(C)c4ncnc(N)c24)c3F)n1
Method in brief: as §1

Chain of UniProt Q99081 (Q99081 whole entry, looked up): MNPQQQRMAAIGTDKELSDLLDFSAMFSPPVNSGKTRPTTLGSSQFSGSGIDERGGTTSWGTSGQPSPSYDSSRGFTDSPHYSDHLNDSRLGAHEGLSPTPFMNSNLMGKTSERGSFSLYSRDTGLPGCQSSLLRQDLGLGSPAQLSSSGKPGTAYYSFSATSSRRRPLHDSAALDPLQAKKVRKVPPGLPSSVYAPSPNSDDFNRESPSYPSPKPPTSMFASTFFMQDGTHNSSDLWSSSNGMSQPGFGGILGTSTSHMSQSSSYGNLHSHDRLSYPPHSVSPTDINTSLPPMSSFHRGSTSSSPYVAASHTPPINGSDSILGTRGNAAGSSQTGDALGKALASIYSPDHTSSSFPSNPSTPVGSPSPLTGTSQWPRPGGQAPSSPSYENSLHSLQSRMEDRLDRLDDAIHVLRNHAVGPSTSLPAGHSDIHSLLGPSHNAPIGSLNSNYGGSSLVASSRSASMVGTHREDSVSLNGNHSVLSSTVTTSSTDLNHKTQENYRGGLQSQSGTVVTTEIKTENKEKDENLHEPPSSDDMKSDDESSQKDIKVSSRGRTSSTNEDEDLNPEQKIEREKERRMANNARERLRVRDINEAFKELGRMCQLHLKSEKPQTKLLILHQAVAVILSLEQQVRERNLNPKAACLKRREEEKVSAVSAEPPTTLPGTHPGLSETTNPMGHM
Chain of UniProt Q9BZV1 (Q9BZV1 whole entry, looked up): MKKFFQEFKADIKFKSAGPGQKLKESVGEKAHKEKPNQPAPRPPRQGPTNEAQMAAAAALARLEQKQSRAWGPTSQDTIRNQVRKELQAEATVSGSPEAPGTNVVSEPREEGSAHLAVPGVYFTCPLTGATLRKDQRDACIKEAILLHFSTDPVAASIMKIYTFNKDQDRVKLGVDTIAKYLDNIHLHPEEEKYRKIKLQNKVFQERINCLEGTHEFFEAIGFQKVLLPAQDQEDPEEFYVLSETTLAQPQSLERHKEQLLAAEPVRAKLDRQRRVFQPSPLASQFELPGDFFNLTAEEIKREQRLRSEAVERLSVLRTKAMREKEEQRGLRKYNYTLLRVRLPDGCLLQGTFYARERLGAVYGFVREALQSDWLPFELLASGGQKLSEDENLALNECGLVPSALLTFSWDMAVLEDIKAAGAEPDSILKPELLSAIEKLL
Chain of UniProt Q15645 (Q15645 whole entry, looked up): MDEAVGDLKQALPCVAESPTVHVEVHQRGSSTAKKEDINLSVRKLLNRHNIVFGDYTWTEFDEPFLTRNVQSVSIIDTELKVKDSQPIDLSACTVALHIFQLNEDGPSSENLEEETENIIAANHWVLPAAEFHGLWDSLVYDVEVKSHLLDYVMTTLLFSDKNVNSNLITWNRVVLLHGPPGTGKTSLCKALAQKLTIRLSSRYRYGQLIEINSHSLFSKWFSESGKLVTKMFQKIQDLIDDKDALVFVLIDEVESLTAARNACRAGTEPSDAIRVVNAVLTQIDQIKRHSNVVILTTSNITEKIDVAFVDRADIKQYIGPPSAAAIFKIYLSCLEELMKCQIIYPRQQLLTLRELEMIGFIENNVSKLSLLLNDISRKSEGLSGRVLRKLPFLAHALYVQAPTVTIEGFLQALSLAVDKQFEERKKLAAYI
Chain of UniProt P15923 (P15923 whole entry, looked up): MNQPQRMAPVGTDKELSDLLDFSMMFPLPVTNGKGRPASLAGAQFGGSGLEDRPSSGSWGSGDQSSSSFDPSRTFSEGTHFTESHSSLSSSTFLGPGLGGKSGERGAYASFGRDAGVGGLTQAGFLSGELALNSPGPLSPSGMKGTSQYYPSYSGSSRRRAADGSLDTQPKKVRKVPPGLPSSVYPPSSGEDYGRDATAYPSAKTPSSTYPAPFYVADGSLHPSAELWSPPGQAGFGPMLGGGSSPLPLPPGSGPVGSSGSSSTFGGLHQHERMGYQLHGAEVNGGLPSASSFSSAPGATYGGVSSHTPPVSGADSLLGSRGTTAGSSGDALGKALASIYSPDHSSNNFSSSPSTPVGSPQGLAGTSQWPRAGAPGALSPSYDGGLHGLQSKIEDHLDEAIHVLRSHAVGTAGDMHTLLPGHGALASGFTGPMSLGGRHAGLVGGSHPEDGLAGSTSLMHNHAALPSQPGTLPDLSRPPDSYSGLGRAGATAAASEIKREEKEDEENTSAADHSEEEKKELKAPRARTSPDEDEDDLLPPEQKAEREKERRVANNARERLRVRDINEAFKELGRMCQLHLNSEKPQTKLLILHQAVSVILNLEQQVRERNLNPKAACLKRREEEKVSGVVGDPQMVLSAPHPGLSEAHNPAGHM
Chain of UniProt Q9NX07 (Q9NX07 whole entry, looked up): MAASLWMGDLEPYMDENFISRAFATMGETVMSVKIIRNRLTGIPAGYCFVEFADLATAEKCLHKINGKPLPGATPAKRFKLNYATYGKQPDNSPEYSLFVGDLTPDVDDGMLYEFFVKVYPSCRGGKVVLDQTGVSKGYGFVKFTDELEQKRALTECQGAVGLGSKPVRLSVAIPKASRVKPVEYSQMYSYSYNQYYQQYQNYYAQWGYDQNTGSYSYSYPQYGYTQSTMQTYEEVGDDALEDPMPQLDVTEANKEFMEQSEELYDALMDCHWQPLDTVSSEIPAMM
Chain of UniProt Q9ULW0 (Q9ULW0 whole entry, looked up): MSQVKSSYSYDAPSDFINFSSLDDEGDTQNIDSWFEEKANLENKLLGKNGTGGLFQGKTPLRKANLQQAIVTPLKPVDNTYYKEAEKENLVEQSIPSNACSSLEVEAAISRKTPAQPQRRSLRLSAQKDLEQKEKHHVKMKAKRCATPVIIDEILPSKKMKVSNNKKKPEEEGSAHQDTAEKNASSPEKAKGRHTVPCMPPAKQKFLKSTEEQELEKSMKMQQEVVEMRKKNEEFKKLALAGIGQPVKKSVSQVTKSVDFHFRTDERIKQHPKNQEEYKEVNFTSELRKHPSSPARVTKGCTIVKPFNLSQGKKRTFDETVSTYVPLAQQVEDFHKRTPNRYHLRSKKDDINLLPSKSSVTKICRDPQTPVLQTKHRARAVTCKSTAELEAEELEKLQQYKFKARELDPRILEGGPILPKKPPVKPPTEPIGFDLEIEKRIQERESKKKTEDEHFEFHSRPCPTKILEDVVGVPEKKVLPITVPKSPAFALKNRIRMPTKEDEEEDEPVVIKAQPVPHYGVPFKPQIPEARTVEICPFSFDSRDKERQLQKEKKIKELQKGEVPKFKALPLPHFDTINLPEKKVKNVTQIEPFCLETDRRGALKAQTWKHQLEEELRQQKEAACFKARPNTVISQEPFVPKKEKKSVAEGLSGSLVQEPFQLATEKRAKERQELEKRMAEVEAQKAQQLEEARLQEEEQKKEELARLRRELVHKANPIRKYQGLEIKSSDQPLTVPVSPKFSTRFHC
Chain of UniProt Q53H54 (Q53H54 whole entry, looked up): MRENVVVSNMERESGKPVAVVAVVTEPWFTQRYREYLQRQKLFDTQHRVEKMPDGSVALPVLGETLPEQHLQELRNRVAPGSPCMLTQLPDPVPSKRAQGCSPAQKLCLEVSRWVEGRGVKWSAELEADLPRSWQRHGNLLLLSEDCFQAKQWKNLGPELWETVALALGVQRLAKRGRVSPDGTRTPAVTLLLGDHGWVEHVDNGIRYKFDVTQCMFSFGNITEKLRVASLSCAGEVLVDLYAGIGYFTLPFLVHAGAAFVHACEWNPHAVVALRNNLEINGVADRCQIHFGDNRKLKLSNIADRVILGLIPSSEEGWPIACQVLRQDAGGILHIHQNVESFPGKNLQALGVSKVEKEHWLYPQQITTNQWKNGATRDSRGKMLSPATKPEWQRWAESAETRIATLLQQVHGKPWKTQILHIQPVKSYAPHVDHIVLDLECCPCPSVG
Chain of UniProt P36406 (P36406 whole entry, looked up): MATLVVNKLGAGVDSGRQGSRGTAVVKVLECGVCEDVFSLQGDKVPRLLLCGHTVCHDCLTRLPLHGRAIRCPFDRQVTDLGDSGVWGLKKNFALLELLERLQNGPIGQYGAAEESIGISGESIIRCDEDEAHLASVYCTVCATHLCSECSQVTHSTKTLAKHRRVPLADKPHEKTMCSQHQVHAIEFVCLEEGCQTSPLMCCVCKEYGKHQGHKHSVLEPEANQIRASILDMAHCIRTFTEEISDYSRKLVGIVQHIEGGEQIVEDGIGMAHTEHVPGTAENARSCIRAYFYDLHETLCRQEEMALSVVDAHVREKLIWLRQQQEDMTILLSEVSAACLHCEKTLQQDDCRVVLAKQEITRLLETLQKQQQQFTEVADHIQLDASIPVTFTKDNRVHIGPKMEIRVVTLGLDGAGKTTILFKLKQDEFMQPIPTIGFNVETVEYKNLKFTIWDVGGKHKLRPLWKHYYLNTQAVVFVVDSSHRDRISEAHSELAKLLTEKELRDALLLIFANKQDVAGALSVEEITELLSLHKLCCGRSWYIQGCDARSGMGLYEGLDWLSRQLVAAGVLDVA
Chain of UniProt Q8N0Z6 (Q8N0Z6 whole entry, looked up): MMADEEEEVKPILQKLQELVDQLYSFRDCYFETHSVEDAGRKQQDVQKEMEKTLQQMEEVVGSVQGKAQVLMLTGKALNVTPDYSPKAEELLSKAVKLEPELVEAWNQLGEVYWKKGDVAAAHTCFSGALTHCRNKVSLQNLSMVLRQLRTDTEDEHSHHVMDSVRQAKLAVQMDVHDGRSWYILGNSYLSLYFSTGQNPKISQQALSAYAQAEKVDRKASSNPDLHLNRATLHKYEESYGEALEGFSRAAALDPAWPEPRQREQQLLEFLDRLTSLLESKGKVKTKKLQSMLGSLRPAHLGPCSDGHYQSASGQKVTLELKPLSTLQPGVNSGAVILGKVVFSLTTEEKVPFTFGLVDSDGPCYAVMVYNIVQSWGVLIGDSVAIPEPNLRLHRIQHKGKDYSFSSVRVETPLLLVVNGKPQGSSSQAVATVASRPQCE
Chain of UniProt P06753 (P06753 whole entry, looked up): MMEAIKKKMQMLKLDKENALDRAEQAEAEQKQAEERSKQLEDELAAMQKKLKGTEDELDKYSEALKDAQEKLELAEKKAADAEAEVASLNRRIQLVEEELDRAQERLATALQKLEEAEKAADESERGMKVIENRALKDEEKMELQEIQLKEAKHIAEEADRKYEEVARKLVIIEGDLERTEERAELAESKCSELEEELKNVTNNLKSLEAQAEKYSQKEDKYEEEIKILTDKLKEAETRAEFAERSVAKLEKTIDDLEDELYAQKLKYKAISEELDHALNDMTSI

Target | log2 fold change [1] | log2 fold change [2] | log2 fold change [3] | log2 fold change [4] | log2 fold change [5] | log2 fold change [6] | log2 fold change [7] | log2 fold change [8] | log2 fold change [9] | log2 fold change [10] | log2 fold change [11] | log2 fold change [12] | log2 fold change [13] | log2 fold change [14] | log2 fold change [15] | log2 fold change [16] | log2 fold change [17] | log2 fold change [18] | log2 fold change [19] | log2 fold change [20]
TPX2 (UniProt Q9ULW0) | -0.002 | -0.129 | 0.014 | 0.01 | 0.045 | 0.041 | -0.215 (active) | 0.043 | -0.027 | 0.012 | 0.008 | 0.032 | 0.023 | 0.01 | 0.002 | 0.04 | -0.003 | 0.049 | -0.023 | -0.011
UBAP2L isoform 5 (UniProt Q14157) | 0.019 | 0.008 | 0.007 | 0.016 | 0.038 | 0.041 | -0.002 | 0.027 | 0.022 | -0.031 | -0.022 | -0.116 | 0.099 | -0.002 | -0.047 | 0.034 | -0.049 | -0.121 | -0.015 | -0.026
TRNAU1AP (UniProt Q9NX07) | -0.059 | -0.08 | 0.015 | -0.192 | -0.039 | 0.045 | 0.034 | 0.098 | -0.007 | -0.019 | 0 | -0.091 | -0.019 | -0.221 | -0.058 | 0.042 | -0.018 | 0.031 | -0.001 | 0.061
TPM3 isoform 2 (UniProt P06753) | 0.03 | 0.033 | -0.012 | 0 | -0.144 | 0 | -0.071 | 0 | -0.024 | 0.059 | -0.012 | 0.021 | 0.093 | 0.095 | 0.003 | -0.169 | 0.067 | 0.02 | 0.055 | -0.152
UBXN6 (UniProt Q9BZV1) | 0.014 | -0.087 | 0.03 | -0.019 | 0.055 | 0.042 | 0.104 | 0.017 | 0.006 | 0.006 | -0.075 | -0.048 | 0.004 | -0.014 | -0.028 | -0.018 | 0.008 | 0.017 | 0.033 | -0.023
TRIP13 (UniProt Q15645) | 0.018 | -0.159 | 0.014 | 0.07 | -0.049 | 0.03 | 0.114 | 0 | 0.014 | -0.036 | -0.015 | 0.014 | -0.028 | 0.039 | -0.01 | -0.187 | 0.005 | 0.026 | -0.029 | -0.045
TLK1 isoform 2 (UniProt Q9UKI8) | -0.05 | -0.092 | 0.046 | 0.16 | 0.023 | -0.045 | -0.14 | -0.028 | 0.05 | 0.01 | -0.047 | 0.135 | -0.061 | -0.032 | -0.048 | 0.456 (active) | 0.014 | 0.011 | -0.014 | 0.022
TOR3A (UniProt Q9H497) | 0.01 | -0.016 | 0.004 | 0.01 | 0.019 | 0.006 | -0.006 | 0.032 | -0.367 | 0.018 | -0.43 (active) | -0.077 | 0.023 | -0.078 | 0.012 | 0.012 | -0.047 | -0.024 | 0.046 | 0.048
TRIM23 (UniProt P36406) | -0.071 | 0.023 | 0.017 | -0.008 | 0.354 | -0.063 | 0.06 | -0.014 | 0.154 | 0.057 | -0.063 | -0.12 | -0.003 | -0.235 | 0.134 | 0.372 (active) | 0.026 | 0.01 | -0.088 | 0.297
TMEM70 (UniProt Q9BUB7) | -0.037 | -0.015 | -0.025 | -0.001 | -0.056 | 0.021 | -0.002 | 0.024 | -0.041 | -0.036 | -0.002 | -0.012 | -0.082 | -0.304 (active) | 0.011 | 0.057 | -0.014 | 0.092 | -0.038 | 0.138
TCF3 (UniProt P15923) | -0.039 | -0.066 | 0.034 | 0.089 | 0.19 | 0.135 | -0.051 | 0.047 | 0.027 | 0.023 | 0.014 | 0.014 | 0.066 | -0.042 | 0.22 (active) | 0.053 | -0.013 | -0.031 | -0.036 | -0.032
TCF12 isoform 3 (UniProt Q99081) | -0.045 | -0.129 | 0.009 | -0.007 | -0.013 | 0.039 | -0.043 | 0.004 | -0.025 | 0.028 | -0.047 | 0.055 | 0.034 | -0.038 | 0.025 | 0.056 | 0.023 | -0.011 | -0.11 | -0.001
TBC1D8B (UniProt Q0IIM8) | -0.134 | 0.051 | -0.017 | -0.057 | 0.078 | -0.032 | 0.033 | 0.11 | 0.026 | 0.008 | 0 | -0.072 | 0.013 | -0.229 | 0.007 | 0.176 | -0.011 | 0.014 | 0.03 | 0.097
TTC5 (UniProt Q8N0Z6) | -0.006 | -0.092 | -0.017 | -0.017 | -0.02 | -0.021 | 0.057 | -0.036 | -0.01 | 0.091 | 0.039 | -0.021 | -0.053 | -0.064 | 0.032 | -0.048 | 0.076 | 0.007 | -0.052 | 0.04
UGDH (UniProt O60701) | 0.023 | -0.151 | 0.015 | 0.071 | -0.132 | 0.047 | 0.037 | -0.025 | -0.004 | -0.042 | 0.009 | -0.021 | -0.015 | 0.037 | -0.063 | -0.067 | -0.073 | -0.053 | -0.019 | -0.022
TRMT12 (UniProt Q53H54) | -0.022 | -0.106 | -0.113 | -0.058 | 0.007 | 0.041 | 0.088 | -0.031 | 0.018 | 0.123 | 0.064 | -0.02 | -0.03 | -0.289 | 0.055 | -0.054 | -0.021 | 0.059 | -0.021 | 0.14
